Screening data from PubChem BioAssay.
This is a sample that favours compounds with a hit; in the whole collection about 6.9% have one here.
SKKanGAS inh = inhibitors of SKKanGAS S. pyogenes growth in kanamycin (SK-promoter or general growth effect); BacTiter-Glo, 6 h; inhibition, % at 7.5 µM; hit rate 1.3% among 300,000;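 active = mean replicate score, as percent of positive control median, at least 50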;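 also: strain carries kanamycin resistance gene driven by streptokinase promoter and grows in 40 µg/ml kanamycin; loss of luminescence reflects streptokinase promoter inhibition or plain growth inhibition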
Mdm2-MdmX inh = human Mdm2/MdmX binding inhibition. O15151+Q00987. SaOS-2 split-luciferase Mdm2/MdmX complementation, luminescence. inhibition, % at 8 µM. hit rate 3% among 330,000;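 active = inhibition of at least 50% at 8 µM in the primary screen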
Target sequence (O15151 whole entry, looked up): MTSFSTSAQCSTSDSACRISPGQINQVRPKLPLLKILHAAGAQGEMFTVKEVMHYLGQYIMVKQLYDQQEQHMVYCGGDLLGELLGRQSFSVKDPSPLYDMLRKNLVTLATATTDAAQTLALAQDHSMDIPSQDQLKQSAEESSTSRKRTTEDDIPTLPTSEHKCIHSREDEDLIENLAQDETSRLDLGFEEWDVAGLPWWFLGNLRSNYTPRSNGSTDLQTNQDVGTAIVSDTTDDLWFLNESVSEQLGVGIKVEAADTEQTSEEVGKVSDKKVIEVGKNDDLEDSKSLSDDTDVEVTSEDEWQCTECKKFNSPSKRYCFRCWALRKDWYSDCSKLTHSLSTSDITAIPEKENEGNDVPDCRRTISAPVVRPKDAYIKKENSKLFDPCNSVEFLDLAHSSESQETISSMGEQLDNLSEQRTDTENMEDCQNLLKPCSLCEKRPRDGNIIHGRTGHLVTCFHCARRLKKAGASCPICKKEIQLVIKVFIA
Target sequence (Q00987 whole entry, looked up): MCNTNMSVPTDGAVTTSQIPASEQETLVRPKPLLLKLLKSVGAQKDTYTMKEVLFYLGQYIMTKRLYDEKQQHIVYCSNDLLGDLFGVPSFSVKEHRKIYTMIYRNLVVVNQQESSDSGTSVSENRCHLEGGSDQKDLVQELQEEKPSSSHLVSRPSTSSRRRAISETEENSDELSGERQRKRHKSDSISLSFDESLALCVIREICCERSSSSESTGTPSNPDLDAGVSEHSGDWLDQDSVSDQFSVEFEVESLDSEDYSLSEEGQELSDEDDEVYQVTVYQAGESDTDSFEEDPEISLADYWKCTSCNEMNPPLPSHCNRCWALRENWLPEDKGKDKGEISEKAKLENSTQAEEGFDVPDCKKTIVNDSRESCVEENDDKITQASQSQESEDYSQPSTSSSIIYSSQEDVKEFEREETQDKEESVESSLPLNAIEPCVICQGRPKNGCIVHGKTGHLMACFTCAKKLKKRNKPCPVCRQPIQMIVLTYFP
Beta apoptosis = blocks beta cell apoptosis; AID 435005; hit rate 0.8% among 300,000; protection from apoptosis, % (concentration not given with the values); INS-1E cytokine-induced death, ATP luminescence, 48 h; percent of positive-control rescue, neutral wells zero;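 active = Every replicate reaches about 75%, or at least half do and their mean reaches it too, limit read from the data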;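 also: higher means more ATP so stronger rescue from cytokine killing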
MPTP block = inhibitors of mitochondrial permeability transition pore; isolated mouse mitochondria, Ca2+ swelling absorbance, 30 min; inhibition, % at 10 µM; hit rate 1.4% among 360,000; AID 602449;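 active = inhibition of 50% or more, scaled per plate between neutral and stimulator controls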
GRIN3A LBD mod = modulates the human NR3A ligand-binding domain | Tm shift relative to glycine control, % at 25 µM | NR3A LBD differential scanning fluorimetry, Tm shift; 0% = protein alone, 100% = glycine-bound protein | hit rate 2.5% among 340,000;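 active = melting temperature shift of at least 10% of the positive control shift, at one fixed dose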
CSC inhib = cancer stem cell inhibition; inhibition, % at 7.5 µM; cancer stem cell-like cells viability, luminescence; AID 2717; hit rate 1.1% among 300,000; in the data active = inhibition above about 75%; tested in HMLE shEcad cells
Mdm2-MdmX conf = human Mdm2/MdmX binding inhibition, confirmed | shares compounds with Mdm2-MdmX inh | luminescent assay | inhibition, % at 8 µM | hit rate 55% among 10,000 | AID 489028; in the data active = inhibition above about 40%
Full FLuc ctr = full-length luciferase inhibition in Mdm2/MdmX counter-screen; inhibition, % at 8 µM; SaOS-2 full-length luciferase counterscreen, luminescence; AID 504607; shares compounds with Mdm2-MdmX inh; hit rate 77% among 6,200;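 active = mean inhibition at 8 µM reaching about 37%, which flags the compound as non-specific, limit read from the data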;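 also: p53-null SaOS-2 cells with luciferase driven by a doxycycline-inducible promoter; compound on cells about two nights before reading with doxycycline added after day one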
A number is an active result; n = inactive; x = no result shown.

SMILES	SKKanGAS inh	Mdm2-MdmX inh	Beta apoptosis	MPTP block	GRIN3A LBD mod	CSC inhib	Mdm2-MdmX conf	Full FLuc ctr
COc1cc(/C=C/C(=O)N2CCCC2)cc(OC)c1OC	n	n	n	n	n	n	x	x
Brc1ccc(-c2ccc(/C=N/Nc3nncc(-c4ccccc4)n3)o2)cc1	n	n	n	n	n	n	x	x
O=C(/C=C/c1ccc(F)cc1)c1ccccc1Br	n	n	n	n	n	108	x	x
O=C(Oc1ccccc1C(=O)Oc1ccccc1)c1cccnc1	n	51.6	n	n	n	n	n	x
CN1CCCCC1CCN1c2ccccc2Sc2ccc(S(C)=O)cc21 (stereo not given)	n	n	n	n	n	n	x	x
NNc1nc2c(-c3cccc(C(F)(F)F)c3)nnn2c2ccccc12	n	56.0	n	n	n	n	n	x
COc1ccc(-c2cc(C)no2)cc1S(=O)(=O)NCC1CCN(Cc2cc(C)ccc2C)CC1	n	61	n	n	n	n	n	x
CC(=O)Nc1ccc(C(=O)Nc2cc(C(F)(F)F)ccc2-n2cnc3ccccc32)cc1	n	n	n	n	n	n	x	x
CC(C)(C)C(=O)NC(=S)Nc1cc(C(F)(F)F)ccc1N1CCOCC1	n	n	n	n	n	n	x	x
Nc1cccc2c1C(=O)N(C(=O)/C=C/c1cccc(F)c1)C2=O	n	55.5	n	n	n	n	49.6	65.4
COc1ccc(Nc2nc(N3CCCC3)nc3ccccc23)c(OC)c1	n	54	n	n	n	n	n	x
Cc1cc(Cl)ccc1NC(=O)CN1C(=O)C(=O)N(C2CCCC2)C1=O	x	n	n	n	n	x	x	x
COc1ccc(C(=O)O/N=C(\N)c2ccccc2)cc1	n	55	n	n	x	n	n	x
O=C(/C=C/c1cccs1)c1cc(Br)ccc1OC(=O)N1CCOCC1	n	53.0	n	n	n	n	n	x
COc1cc(C(=O)COC(=O)c2ccc3c(c2)OCCO3)cc(OC)c1OC	x	x	x	n	x	x	x	x
CN(Cc1ccccc1)C(=O)[C@@H]1CCCN1S(=O)(=O)c1ccc(Cl)cc1	n	n	n	n	n	x	x	x
COc1ccc(Cn2c(SCc3cc(C)ccc3C)nc3cc(OC)c(OC)cc3c2=N)cc1	109	84	105	n	n	142	100	51
COc1ccc(CNc2cc(C)nc3ccc(OC)cc23)cc1	n	52	n	n	n	n	n	x
CCN1CCN(Cc2ccc(NC(=O)c3ccc(C)c(NC(=O)c4ccno4)c3)cc2C(F)(F)F)CC1	n	63	n	n	n	n	43	57
COC(=O)Cn1c(=O)c2c(nc3n2CCCN3CCc2ccc(OC)c(OC)c2)n(C)c1=O	n	n	n	n	n	n	x	x
O=C(Nc1cc(S(=O)(=O)N2CCOCC2)ccc1O)c1ccc(S(=O)(=O)N2CCCCC2)cc1	x	n	n	n	n	n	x	x
CCOc1cc(NC(=O)c2ccco2)c(OCC)cc1NC(=O)COc1ccccc1C	n	99	n	n	n	n	n	n
COc1ccc(CN(C(=O)c2ccc(-c3ccccc3)[nH]2)C(C(=O)NC(C)(C)C)c2ccncc2)cc1 (stereo not given)	n	52.0	n	n	n	n	n	83.3
COc1ccccc1-n1c(SCC(=O)NC2CCS(=O)(=O)C2)nc2cc([N+](=O)[O-])ccc21 (stereo not given)	n	n	n	n	n	n	x	x
Cc1ccc(N2CCN(S(=O)(=O)N3CCCCC3)CC2)cc1Cl	n	n	n	n	n	n	x	x
SMILES	SKKanGAS inh	Mdm2-MdmX inh	Beta apoptosis	MPTP block	GRIN3A LBD mod	CSC inhib	Mdm2-MdmX conf	Full FLuc ctr
Cc1cc(SCc2cccc(Cl)c2)nc(=O)[nH]1	n	n	n	n	n	n	x	x
Cc1nc2c3cc(F)ccc3n(Cc3ccccc3)c2s1	n	53.0	100.5	n	n	118.4	55.0	68.6
CCCCc1c(O)c2ccccc2n(CCCC)c1=O	n	n	n	n	n	n	x	x
COc1ccc(NS(=O)(=O)c2cc(C)ccc2NC(=O)c2cc(C)oc2C)cc1	n	64	n	n	n	n	58	126
Cc1ccc(C(=O)NC2CCS(=O)(=O)C2)cc1S(=O)(=O)N1CCCCCC1 (stereo not given)	n	n	n	n	n	n	x	x
COC(=O)c1cc(=O)n(-c2ccccc2)c(=Nc2ccccc2)s1	n	n	n	n	n	n	x	x
